Assay outcomes deposited in PubChem by National Center for Advancing Translational Sciences (NCATS).
IL1B secr inh = qHTS for Inhibitors of Inflammasome Signaling: IL-1-beta AlphaLISA Primary Screen | THP-1 LPS/ATP IL-1B secretion, AlphaLISA, 16 h; stronger effect = lower value | activity change, % at 57.5 µM | actives 4.7% (n = 360,000); in the data active means activity change below about -50%; inconclusive means mostly about -30% to -49%
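THP-1 cells pretreated 1 hr with compounds (up to 57.5 uM final), then stimulated with LPS (250 ng/mL final) plus ATP (1.25 mM final); secreted IL-1B measured by AlphaLISA after 16 hr, decreased signal indicating inhibition.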
HT1080 IDH1KD tx = qHTS for induction of synthetic lethality in tumor cells producing 2HG: qHTS for the HT-1080-IDH1KD cell line; HT-1080 IDH1 knockdown viability, ATP luminescence, 48 h; Potency, µM (highest dose often 46.1 µM), for the others: at the top dose activity, negative = toxicity, most hits filed as cytotoxic; actives 2% (n = 360,000); AID 686971, 2013;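 further: potency means the concentration at half of the fitted maximal effect; 0% = DMSO wells and -100% = cell-free medium wells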
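Knockdown cells (IDH1KD HT-1080) received compounds 2 h after plating at 750 cells/well and were kept 48 h at 37 °C in 5% FBS RPMI. A CellTiter-Glo luminescence read gave % activity for curve fitting.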
TDP1 cell noCPT = qHTS for Inhibitors of human tyrosyl-DNA phosphodiesterase 1 (TDP1): qHTS in cells in absence of CPT. DT40 Tdp1-/- hTDP1 cells, no CPT, ATP luminescence, 48 h. Potency, µM (titrated, usually from 46.2 µM), for inactives: at the top dose activity change, negative = growth inhibition, usual class: inhibitors. actives 15% (n = 420,000); further: potency means the concentration at half of the fitted maximal effect; nearly all actives have a fitted effect of over 55% in size
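Chicken DT40 Tdp1-/- cells complemented with human TDP1, screened without camptothecin (DMSO vehicle only), 400 cells/well. Compounds pin-transferred, cells incubated at 37 °C for at least 48 hr. Growth read as ATP-dependent luminescence (CellTiter-Glo, 30 min at RT).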
uPA generation = qHTS for Inhibitors of Cell Surface uPA Generation | cell surface uPA generation assay, qHTS | Potency, µM (titrated, usually from 38.3 µM), without a hit: at the top dose activity change, negative = inhibition, hits mostly inhibitors | actives 0.31% (n = 330,000) | AID 540303, 2011; active means well fitted inhibition curve with a large enough effect; inconclusive means small, poorly fitted or top-dose-only effect; inactive means no such curve, though single readings can be large or run the other way; tested in mouse RAW 264.7 cells; further: potency means the concentration at half of the fitted maximal effect; nearly all actives have a fitted effect of over 55% in size
DT40 TDP1 CPT = qHTS for Inhibitors of human tyrosyl-DNA phosphodiesterase 1 (TDP1): qHTS in cells in presence of CPT | chicken DT40 Tdp1-/-;hTDP1 cells + 20 nM CPT, ATP luminescence, 48 h | Potency, µM (series often up to 46.2 µM), without a hit: top-dose activity change, negative = growth inhibition, most hits filed as inhibitors | actives 12% (n = 420,000) | AID 686979, 2013; further: potency means the concentration at half of the fitted maximal effect; nearly all actives have a fitted effect of over 55% in size
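Chicken DT40 Tdp1-/- cells complemented with human TDP1, 400 cells/well, exposed to compounds plus 20 nM camptothecin for at least 48 h at 37 C; viability read as ATP content by CellTiter-Glo luminescence.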
HT1080-NT tox = qHTS for induction of synthetic lethality in tumor cells producing 2HG: qHTS for the HT-1080-NT fibrosarcoma cell line | HT-1080-NT fibrosarcoma viability, CellTiter-Glo ATP luminescence, 48 h | AID 686970, 2013 | actives 1.6% (n = 360,000) | Potency, µM (doses to about 46.1 µM), inactives show top-dose activity, negative = less viability, hits mostly cytotoxic;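 further: NT is the 2HG producing partner of a matched IDH1 knockdown line; potency means the concentration at half of the fitted maximal effect; 0% = DMSO-treated cells and -100% = media-only wells without cells; nearly all actives have a fitted effect of over 55% in size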
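Compounds were tested in concentration-response format on HT-1080-NT cells for 48 hours at 37 degrees C. Cell viability came from CellTiter-Glo luminescence; curves were classified by r2, response magnitude and activity.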
* hit, by the source's call; ? = inconclusive; / = no result given. Shown are actives, neighbours in structure and some others; about 19% of the full set was active somewhere. Unless noted, the call rests on the fitted dose curve; in most records, active means well fitted curve in the direction sought with a large enough effect; inconclusive means small, poorly fitted or top-dose-only effect, or another doubt; inactive means no such curve, though single readings can be large; an effect the other way counts as inactive or inconclusive. Unless noted, on the % scale 0 is the no-effect control and ±100 the full control effect.

SMILES	IL1B secr inh	HT1080 IDH1KD tx	TDP1 cell noCPT	uPA generation	DT40 TDP1 CPT	HT1080-NT tox
CCOC(=O)c1ccc(N2C(=O)[C@@H](c3ccccc3)[C@H]2c2ccccc2)cc1	-1	?	?	-1%	?	2%
COC(=O)c1ccc(S(=O)(=O)c2ccc([N+](=O)[O-])cc2)cc1	-4	1%	-28%	-15%	?	13%
Cc1ccc(NC(=S)NCCc2c[nH]c3ccccc23)c(C)c1	-26	6%	21µM*	13%	13µM*	0%
Fc1ccc(/C=C/c2nccc3ccccc23)cc1	/	/	14µM*	/	7.1µM*	/
COc1ccc(Cn2ccnc2SCC(=O)Nc2ccc(F)cc2F)cc1	0	-3%	23µM*	/	?	-1%
O=c1c(C(c2ccc(Br)cc2)c2c(O)nc3n(c2=O)CCCS3)c(O)nc2n1CCCS2	20	9%	-10%	-5%	-101%	0%
N#Cc1cccc(C2CC(OCCF)=CC(=O)O2)c1 (configuration not stated)	-6	14%	-5%	/	-27%	14%
COc1ccccc1-n1c(=O)[nH]c2c(C(N)=O)nc(CC(C)C)nc21	0	-2%	-21%	1%	-23%	18%
CCCSc1nnc(NC(=O)CSc2nc3[nH]c(=O)cc(O)c3s2)s1	20	13%	23%	?	2%	4%
NC(=O)C1CCN(c2ncnc3c2c(-c2ccccc2)cn3-c2ccccc2)CC1	-18	1%	?	4%	?	2%
CCN(C(=O)COC(=O)c1c2c(nc3ccccc13)/C(=C/c1ccccc1)CC(C)C2)C1CCS(=O)(=O)C1 (configuration not stated)	-20	?	13µM*	-9%	?	?
CCc1cccc(CC)c1-n1c(SCC(=O)N2CCc3ccccc3C2)nnc1-c1cccnc1	-58*	?	23µM*	-4%	18µM*	?
CC(=O)O[C@H]1[C@H](C)OC=C[C@@H]1OC(C)=O	1	12%	16µM*	-7%	?	27%
CCOC(=O)c1c(-c2ccccc2)csc1NC(=O)c1cc(-c2cccc(OC)c2)on1	/	/	9%	/	?	/
O=S(=O)(c1cccc2cnccc12)N1CCNCC1	-51*	-19%	?	?	?	?
Cc1cc(Cl)nc2nc(Cl)ccc12	/	/	5.6µM*	/	?	/
Cc1cc(-c2ccccc2)nc(N/N=C/c2ccco2)n1	-11	?	?	/	29µM*	?
O=C(CCC(=O)Nc1ccc(Br)cc1)N/N=C/c1ccccc1O	144	13µM*	6.5µM*	-7%	?	10µM*
CCc1ccc2ncc3c(-c4ccc(F)cc4)nn(CC(=O)NC4CCCCC4)c3c2c1	/	/	-2%	/	13%	/
O=C(c1ccc(F)cc1)c1c[nH]c(C(=O)NCc2ccco2)c1	?	-2%	12µM*	2%	?	-5%
COc1ccccc1/C=C(/C(=O)OCC(=O)N(C)Cc1ccccc1)c1ccccc1	-11	-6%	13µM*	9%	?	-9%
CCOC(=O)C1=C[C@@H](CC)N(S(=O)(=O)c2ccccc2)[C@H]1c1ccccc1	1	0%	18µM*	/	?	-1%
COc1cc(CCNC(=O)CCCn2c(=O)c3cccn3c3cccnc32)cc(OC)c1OC	-9	18%	-26%	-2%	?	10%
CCOc1ccc(NC(=O)CN(C)C(=O)c2sccc2-c2ccccc2)cc1OCC	-5	-27%	?	2%	?	-5%
Cc1oc(-c2ccccc2)cc1C(=O)Nc1cccc(C(=O)O)c1	25	3%	-7%	/	-4%	3%
SMILES	IL1B secr inh	HT1080 IDH1KD tx	TDP1 cell noCPT	uPA generation	DT40 TDP1 CPT	HT1080-NT tox
COc1cccc(NC(=O)CN(C)C(=O)CCCc2nc3ccccc3s2)c1	19	6%	-17%	-1%	-17%	0%
COc1ccc(C(=O)Nc2nc(-c3ccc([N+](=O)[O-])cc3)c(-c3ccc(OC)cc3)s2)cc1	5	3%	10µM*	5%	?	9%
N#Cc1c(N)[nH]c(C(=O)c2ccccc2)c1-c1ccc(Cl)cc1	0	0%	-28%	/	-28%	-5%
O=C(Nc1nc2ccc(S(=O)(=O)N3CCCC3)cc2s1)c1cccc(F)c1	/	/	12µM*	/	?	/
Cc1ccc(OC/C(=N\O)C(C)(C)C)c([N+](=O)[O-])c1	-82*	-20%	-26%	-1%	-6%	-4%
CCCCNCC#CCOc1cc(C)ccc1C(C)C	-70*	-1%	?	6%	?	-18%
CCCCc1c(C)c(C#N)c2nc3ccccc3n2c1NCCN(C)C	12	15%	?	?	?	-2%
O=C(NCCN1CCOCC1)C1CCN(c2ncnc3c2sc2cccc(F)c23)CC1	6	7%	21µM*	-3%	12µM*	2%
COc1cc(CNc2ncnc3c2ncn3[C@H]2CN(Cc3ccc(C(=O)O)cc3)C[C@@H](CO)O2)cc(OC)c1OC	61	?	10%	/	1%	22%
Cc1ccc(OCc2nc(C#N)c(N3CCN(Cc4ccccc4)CC3)o2)cc1	-29	-27%	?	5%	18µM*	2%
Cc1ccc(C)c(N2CCN(CCCNC(=O)Cn3cccc3C(=O)c3ccccc3)CC2)c1	-23	8%	5.2µM*	?	5.2µM*	2%
CCC1CN(C(=O)NCc2ccc(F)cc2)c2ccccc2O1 (configuration not stated)	-21	8%	?	5%	?	0%
CC(=O)c1ccc(N2CCN(C(=O)c3ccc(-c4ccccc4)cc3)CC2)cc1	3	-9%	13µM*	1%	?	-8%
COc1ccc(C(=O)C(O)C(c2ccc(C)cc2)N2CCOCC2)cc1OC (configuration not stated)	41	13%	-4%	-7%	-2%	19%
CCCSc1nc(-c2ccc(OC)cc2)cc(-c2ccccc2OC)c1C#N	/	/	18µM*	/	?	/
C=CCNc1nc(Cl)nc(Nc2cc(Cl)ccc2OC)n1	-2	-19%	?	0%	?	-10%
